Experimental data as given in PubChem BioAssay AID1159580 (chemical genetic matrix, 2015).
Hit rate of the full screen: of about 5,500 compounds, about 2,000 (36%) were called active. Inconclusive results (about 18%) are left out. Rule as the data show it: active = normalized growth mostly below about 0.91 (no sharp cut-off); inconclusive = no clear call, values can overlap the other calls; inactive = mostly above about 0.92. Some of the results follow.

Assay: chemical genetic growth profiling, strain panel (AID 1159580);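 also: tested at 20 µM; growth read once vehicle control cultures reached saturation at 30 °C; 1 = growth at the plate median or of vehicle wells; lower values mean less growth of the strain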
Conditions: S. cerevisiae deletion strains, growth OD

Measured: normalized growth

Cc1nc(N)cc(C[n+]2csc(CCO)c2C)n1
inactive: locus YAL021C, strain ccr4, stronger effect = lower value 0.946 | locus YAL026C, strain drs2, stronger effect = lower value 0.974 | locus YAL030W, strain snc1, stronger effect = lower value 0.981 | locus YBL061C, strain skt5, stronger effect = lower value 0.983 | locus YBR009C, strain hhf1, stronger effect = lower value 0.979 | locus YBR023C, strain chs3, stronger effect = lower value 0.998 | locus YBR171W, strain sec66, stronger effect = lower value 0.971 | locus YBR231C, strain swc5, stronger effect = lower value 0.987 | locus YBR279W, strain paf1, stronger effect = lower value 0.985 | locus YCL011C, strain gbp2, stronger effect = lower value 0.966 | locus YCL016C, strain dcc1, stronger effect = lower value 0.992 | locus YCL061C, strain MRC1, stronger effect = lower value 0.977 | locus YCL069W, strain vba3, stronger effect = lower value 0.981 | locus YCR088W, strain abp1, stronger effect = lower value 0.98 | locus YDL005C, strain med2, stronger effect = lower value 0.984 | locus YDL040C, strain nat1, stronger effect = lower value 0.988 | locus YDR001C, strain nth1, stronger effect = lower value 0.974 | locus YDR069C, strain doa4, stronger effect = lower value 0.984 | locus YDR137W, strain rgp1, stronger effect = lower value 0.966 | locus YDR159W, strain sac3, stronger effect = lower value 0.965 | locus YDR195W, strain ref2 0.944 | locus YDR297W, strain sur2, stronger effect = lower value 0.979 | locus YDR334W, strain swr1, stronger effect = lower value 0.955 | locus YDR335W, strain msn5, stronger effect = lower value 0.966 | locus YDR392W, strain spt3, stronger effect = lower value 0.973 | locus YEL003W, strain gim4, stronger effect = lower value 0.971 | locus YEL037C, strain rad23, stronger effect = lower value 0.967 | locus YEL061C, strain CIN8 (second series), stronger effect = lower value 0.974 | locus YER015W, strain faa2, stronger effect = lower value 0.975 | locus YER016W, strain bim1, stronger effect = lower value 0.979 | locus YER111C, strain swi4, stronger effect = lower value 0.992 | locus YER155C, strain BEM2 (second series), stronger effect = lower value 0.975 | locus YFR010W, strain ubp6, stronger effect = lower value 0.962 | locus YGL167C, strain pmr1, stronger effect = lower value 0.973 | locus YGL173C, strain kem1, stronger effect = lower value 0.979 | locus YGL227W, strain vid30, stronger effect = lower value 0.987 | locus YGL240W, strain doc1, stronger effect = lower value 0.98 | locus YGL253W, strain hxk2, stronger effect = lower value 0.986 | locus YHR013C, strain ard1, stronger effect = lower value 0.986 | locus YHR027C, strain rpn1, stronger effect = lower value 0.988 | locus YHR030C, strain SLT2, stronger effect = lower value 0.954 | locus YHR079C, strain IRE1, stronger effect = lower value 0.942 | locus YHR142W, strain chs7, stronger effect = lower value 0.963 | locus YJL092W, strain hpr5, stronger effect = lower value 0.966 | locus YJL095W, strain BCK1 (second series), stronger effect = lower value 0.978 | locus YJL095W, strain BCK1, stronger effect = lower value 0.968 | locus YJL115W, strain asf1, stronger effect = lower value 0.969 | locus YJL129C, strain trk1, stronger effect = lower value 0.965 | locus YJL154C, strain vps35, stronger effect = lower value 0.988 | locus YJL164C, strain tpk1, stronger effect = lower value 0.985 | locus YJL166W, strain qcr8, stronger effect = lower value 0.981 | locus YJL187C, strain SWE1, stronger effect = lower value 0.99 | locus YJR066W, strain TOR1, stronger effect = lower value 0.932 | locus YKL160W, strain elf1, stronger effect = lower value 0.981 | locus YKR026C, strain gcn3, stronger effect = lower value 0.97 | locus YKR091W, strain srl3, stronger effect = lower value 0.978 | locus YLL001W, strain dnm1, stronger effect = lower value 0.983 | locus YLL026W, stronger effect = lower value 0.988 | locus YLL041C, strain sdh2, stronger effect = lower value 0.98 | locus YLR027C, strain aat2, stronger effect = lower value 0.986 | locus YLR113W, strain HOG1, stronger effect = lower value 0.941 | locus YLR221C, strain rsa3, stronger effect = lower value 0.982 | locus YLR258W, strain gsy2, stronger effect = lower value 0.986 | locus YLR262C, strain YPT6 (second series), stronger effect = lower value 0.992 | locus YLR320W, strain mms22, stronger effect = lower value 0.988 | locus YLR342W, strain FKS1, stronger effect = lower value 0.991 | locus YLR357W, strain rsc2, stronger effect = lower value 0.99 | locus YLR370C, strain arc18, stronger effect = lower value 0.979 | locus YLR384C, strain iki3, stronger effect = lower value 0.983 | locus YML120C, strain ndi1, stronger effect = lower value 0.962 | locus YMR058W, strain fet3, stronger effect = lower value 0.969 | locus YMR125W, strain sto1, stronger effect = lower value 0.946 | locus YMR129W, stronger effect = lower value 0.97 | locus YMR205C, strain PFK2, stronger effect = lower value 1.01 | locus YMR231W, strain pep5, stronger effect = lower value 0.992 | locus YNL071W, strain lat1, stronger effect = lower value 0.988 | locus YNL183C, strain NPR1, stronger effect = lower value 0.926 | locus YNL209W, strain ssb2, stronger effect = lower value 0.981 | locus YNL248C, strain rpa49, stronger effect = lower value 0.948 | locus YNL322C, strain KRE1 (second series), stronger effect = lower value 0.964 | locus YNR049C, strain mso1, stronger effect = lower value 0.978 | locus YOR001W, strain rrp6, stronger effect = lower value 0.95 | locus YOR070C, strain gyp1, stronger effect = lower value 0.998 | locus YOR080W, strain dia2, stronger effect = lower value 0.971 | locus YOR083W, strain WHI5, stronger effect = lower value 0.969 | locus YOR106W, strain vam3, stronger effect = lower value 0.972 | locus YOR231W, strain MKK1, stronger effect = lower value 0.96 | locus YOR265W, strain rbl2, stronger effect = lower value 0.983 | locus YOR270C, strain vph1, stronger effect = lower value 0.94 | locus YOR290C, strain snf2, stronger effect = lower value 0.975 | locus YPL051W, strain arl3, stronger effect = lower value 0.996 | locus YPL078C, strain atp4, stronger effect = lower value 0.976 | locus YPL106C, strain sse1, stronger effect = lower value 0.953 | locus YPL240C, strain hsp82, stronger effect = lower value 0.972 | locus YPL256C, strain CLN2, stronger effect = lower value 0.95
